Bioassay records: PubChem, The Scripps Research Institute Molecular Screening Center
hcDAF12 agonist = activators of H. contortus DAF-12 nuclear receptor; AID 652067; activation, % at 6.8 µM; actives 1.4% (n = 370,000); HEK293 hcDAF-12 lit1-tk-luc reporter, luminescence; 0% DMSO, 100% Δ7-dafachronic acid;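 active = activation above the mean of all tested compounds plus 3 SD, cut at about 5.5% in these data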;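 also: 100% = response to 3 µM Δ7-dafachronic acid high control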
DAX1 inh-1 = inhibitors of human orphan nuclear receptor DAX1 (NR0B1); HEK293 Gal4-DAX1 luciferase reporter, luminescence; inhibition, % at 6.75 µM; actives 0.99% (n = 340,000); AID 504766;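 active = inhibition above the mean over all tested compounds plus 3 SD, cut at about 4.2% in these data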;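 also: 0% = DAX1-transfected cells with DMSO and 100% = empty-vector control cells with DMSO; inhibition shows as a rise in luminescence from relieved DAX1 repression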
Target sequence (P51843 207-470 limits assumed): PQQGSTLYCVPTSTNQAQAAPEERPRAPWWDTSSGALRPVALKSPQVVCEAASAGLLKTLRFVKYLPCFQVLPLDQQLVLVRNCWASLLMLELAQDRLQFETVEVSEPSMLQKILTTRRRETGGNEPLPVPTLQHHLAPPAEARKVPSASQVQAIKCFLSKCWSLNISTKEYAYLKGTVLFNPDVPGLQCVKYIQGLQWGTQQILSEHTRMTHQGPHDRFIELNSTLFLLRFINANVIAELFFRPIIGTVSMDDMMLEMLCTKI
ssDAF12 agonist = S. stercoralis DAF-12 activation, primary screen | HEK293 ssDAF-12/GRIP1 lit1-tk-luc reporter, luminescence; % of 3 µM dafachronic acid response | activation, % at 6.8 µM | actives 1% (n = 370,000);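 active = activation above the mean over all tested compounds plus 3 SD, cut at about 0.9% in these data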;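 also: 0% = DMSO-only wells and 100% = 3 µM delta7-dafachronic acid wells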
SMARCA2 act = increases SMARCA2 function in MMTV reporter cells; AID 652017; activation, % at 9.1 µM; MG213 cells, MMTV-luciferase reporter, dexamethasone, overnight; actives 1% (n = 370,000); in the data active = activation above about 7.8%;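 also: 0% = vehicle wells and 100% = reference activator wells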
DAX1 inh-2 = DAX1 (NR0B1) inhibition, primary screen | HEK293T StAR-luciferase reporter, SF-1/DAX-1 repression relief | actives 1.1% (n = 370,000) | inhibition, % at 6.8 µM;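 active = inhibition above the mean over all tested compounds plus 3 SD, cut at about 3.6% in these data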;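 also: 0% = DAX-1 cells with DMSO and 100% = cells lacking DAX-1 with DMSO; higher inhibition means more luminescence from relief of DAX-1 repression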
hgDAF-12 ag = agonists of H. glycines DAF-12 nuclear receptor. AID 687014. activation, % at 6.8 µM. HEK293 GAL4-hgDAF12 UAS-luciferase reporter, agonist luminescence; normalized to butyrate control. actives 1.8% (n = 370,000);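 active = activation above a cutoff set at the mean of all screened compounds plus 3 SD, cut at about 10% in these data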;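 also: 0% = DMSO wells and 100% = sodium butyrate wells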
* hit, by the source's call; nt = no result given. An excerpt weighted towards active compounds, which were near 4.8% of everything screened.

SMILES	hcDAF12 agonist	DAX1 inh-1	ssDAF12 agonist	SMARCA2 act	DAX1 inh-2	hgDAF-12 ag
Brc1c(CSc2nc3ccccc3o2)nc2ncccn12	0.1	0.1	-0.6	-1.0	1.5	6.4
O=C(NNC(=O)c1cnccn1)c1ccc(Cl)cc1	0.1	5.8*	-0.5	-0.1	-0.9	-0.1
Cc1ccc(F)cc1NC(=O)COC(=O)COc1ccc(C#N)cc1	1.6	-1.1	-0.7	-3.0	1.1	1.3
O=C(c1cccs1)N(CCN1CCCCC1)CC1CCCN(C2CCCC2)C1 (stereo not drawn)	2.5	0.5	0.9*	1.9	0.2	7.8
Cc1cccc(NC(=O)CSc2nc3ccccc3o2)c1	3.3	2.3	-0.2	1.6	1.3	12.7*
Cc1ccnc(NS(=O)(=O)c2ccc(NC(=O)c3cccc(Cl)c3)cc2)n1	-1.1	0.9	-1.4	-0.5	0.7	4.2
COc1ccc(CN2CCNC(=O)C2CC(=O)N(Cc2nccn2C)C(C)C)c(OC)c1 (stereo not drawn)	-0.5	4.4*	-0.5	-3.8	-0.7	0.1
O=C(CCCOc1ccccc1)Nc1ccc(S(=O)(=O)Nc2ccccn2)cc1	nt	1.1	nt	nt	nt	nt
O=C(Nc1cc(-c2ccccc2)[nH]n1)c1ccc(Cl)cc1	5.1	3.4	1.7*	-2.7	1.4	9.8
COC(=O)[C@]12C[C@H](CC(=O)NCCCCc3ccccc3)C(=O)N(CCc3ccc(OC)c(OC)c3)C1=C[C@H](C(C)C)O[C@@H]2C1CC1	-3.7	nt	-1.4	-2.9	-1.3	2.6
CN(C)c1ccc(-c2nnn(CC(=O)NCc3ccc4c(c3)OCO4)n2)cc1	0.7	-0.2	-1.1	3.1	0.6	1.4
COc1nc(NCCO)nc(Nc2ccc([N+](=O)[O-])cc2)n1	-0.6	-0.2	-1.1	-4.5	-1.1	1.6
O=C(CC1Oc2ccccc2NC1=O)NCc1ccc(Cl)cc1 (stereo not drawn)	2.7	4.4*	-0.7	0.1	-0.1	1.2
O=S1(=O)N=C(Nc2nc3c(s2)CCCC3)c2ccccc21	4.8	0.8	0.1	6.2	2.8	11.0*
O=C(Nc1nnc(SCc2ccccn2)s1)C1CC(=O)N(c2ccccc2)C1 (stereo not drawn)	-1.6	6.5*	-1.0	-1.1	-0.6	2.3
Cc1c(C(=O)O)sc2nc(-c3cccs3)cc(C(F)(F)F)c12	0.7	0.7	-0.3	1.9	-0.3	2.3
COc1ccc(OC)c(NC(=O)Cn2c(=O)n(CC3CCCO3)c(=O)c3cc(OC)c(OC)cc32)c1 (stereo not drawn)	-3.0	-0.6	-1.5	2.2	0.2	1.2
CC1(C)Cc2cccc(OCC(=O)Nc3ccc(S(N)(=O)=O)cc3)c2O1	-1.1	0.3	-1.1	-2.6	1.1	-1.8
Cc1cccnc1NC(=S)NC(=O)/C=C/c1ccco1	0.8	2.0	-0.3	4.3	1.3	4.7
O=C(C1CCN(S(=O)(=O)c2cccs2)CC1)N1CCCCC1	0.2	0.8	-0.9	-0.6	0.4	0.2
c1csc(-c2noc(CN3CCOCC3)n2)c1	1.8	4.7*	-0.7	1.4	0.4	1.9
COc1ccccc1OCc1ccc(C(=O)Nc2ccncc2)o1	-2.7	-2.1	-2.5	-4.4	-2.1	-5.6
O=C1C2CCC(C2)C1CN1CCOCC1 (stereo not drawn)	2.7	-1.4	1.8*	-1.0	0.2	-2.1
NS(=O)(=O)c1ccc2nc(NC(=O)Nc3ccccc3F)sc2c1	4.5	1.5	-0.4	4.0	1.8	10.4*
CCOc1ccc(C2(C)CC(=O)N(C)C2=O)cc1 (stereo not drawn)	0.1	2.4	-1.4	-1.4	0.1	0.4
CC1(C)Cc2c(sc3nc(C4CCCCC4)n(N)c(=O)c23)CO1	-0.2	1.1	-0.8	-1.1	0.0	1.1
O=C(Nc1ccc2c(c1)OCCO2)c1cnc2ccccn2c1=O	1.4	1.7	-0.1	4.8	3.0	9.7
Cc1ccc(C23CC4CC(CC(CN)(C4)C2)C3)cc1	2.0	4.9*	-0.2	0.3	0.4	-0.1
CCCCCCCCCCCCNC[C@@H]1CSCCS(=O)(=O)N1	2.3	nt	0.1	-4.4	-1.6	0.2
COc1ccc(NC(=O)c2cc(-c3ccco3)on2)c(OC)c1	2.1	1.9	-0.5	-0.9	0.0	-0.7
